Measurements from PubChem BioAssay (NCI).
About 79,000 compounds went through this panel and 15% of them were active in at least one assay; those are over-represented in the sample as a whole. The source made the active and inactive calls. Rule as the data show it: active = growth inhibition above about 70%; inactive = the rest.

Assay: NCI Yeast Anticancer Drug Screen. Data for the mlh1 strain (AID 171);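 also: 0% = growth of vehicle-treated control cultures of the same strain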
Conditions: S. cerevisiae mlh1 strain growth inhibition; at 33.0 µM; active compounds read high
How it was run: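 Inhibition values reflect reduced yeast growth in the presence of compound, referenced to vehicle controls, using a strain chosen for its alteration in DNA repair or cell cycle control.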

SMILES	growth inhibition
CCC/C(Cl)=N\OC(=O)Nc1cccc(C(F)(F)F)c1	18% (inactive)
[O-][n+]1c2ccc(O)cc2nc2ccc(Cl)cc21	62% (inactive)
Clc1ccccc1C1OC1c1ccccc1Cl (stereo not drawn)	-50% (inactive)
c1ccc2c(c1)c1ncccc1c1nccnc21	2% (inactive)
CC(=O)Nc1ccc2c(c1)C(=Nc1ccc(C(=O)O)cc1)c1ccccc1-2	15% (inactive)
COc1ccc(OC)c2cc3ccccc3cc12	20% (inactive)
COc1cc(C2c3cc4c(cc3OC(NNc3ccccc3)C2C)OCO4)cc(OC)c1OC (stereo not drawn)	26% (inactive)
O=C1c2cc([N+](=O)[O-])ccc2-c2cccc(F)c21	22% (inactive)
CCCCCCCCCCCC(=O)N(C)C	-28% (inactive)
CCCCCCCCCCCC1=C(O)C(=O)C=C(O)C1=O	93% (active)
Cc1ccc(CSC(N)=Nc2ccccc2)cc1C	4% (inactive)
CCCCCCCCCCC1CCC(=O)O1 (stereo not drawn)	10% (inactive)
O=[N+]([O-])c1cc(CCl)ccc1CCl	95% (active)
Nc1ccc2c(c1)C(=O)c1cccc(N)c1C2=O	74% (active)
CCCCCCCCCCNC(=O)OCC	20% (inactive)
CC1=C(C)Cc2c(O)ccc(O)c2C1	6% (inactive)
COc1ccc2c(c1)C(=O)c1ccccc1C2	11% (inactive)
CCC(=O)OCCn1c2nc(=O)[nH]c(=O)c-2nc2cc(C)c(C)cc21	65% (inactive)
O=C(OCCN1CCCCCC1)C(c1ccsc1)C1CCCCC1 (stereo not drawn)	29% (inactive)
Oc1c(Br)cc(Br)cc1C1CCCCC1	91% (active)

SMILES	growth inhibition
CC1(C)[C@@H]2CC[C@]1(C)[C@H](OC(=O)CSC#N)C2	73% (active)
S=C(N/N=C(/c1ccccc1)c1ccccn1)N1CCCCCC1	1% (inactive)
Cc1ccc2[nH]c3c(C)c4cc[n+](C)cc4c(C)c3c2c1	61% (inactive)
CNC(=O)OCc1c(COC(=O)NC)c(-c2ccc(-c3ccccc3)cc2)n(C)c1C	11% (inactive)
COc1ccccc1/C=C1\Sc2scc(-c3cccc([N+](=O)[O-])c3)[n+]2C1=O	97% (active)
O=[N+]([O-])c1ccc2c(c1)C(N1CCN(CCO)CC1)Cc1ccc(F)cc1S2 (stereo not drawn)	-3% (inactive)
Cc1ccc(CCC2=CCCc3c2ccc2ccccc32)cc1	-1% (inactive)
O=[N+]([O-])c1cccc2nccc(NCCCO)c12	5% (inactive)
Cc1ccc(-n2cc(-c3ccc(Cl)cc3)c(C#N)c2N)cc1	-2% (inactive)
Cc1ccc(S/N=C\c2ccccc2O)cc1	0% (inactive)
O=C(O)C1OC1(c1cccc(Cl)c1)c1ccccc1Cl (stereo not drawn)	37% (inactive)
NC(=S)N/N=C\c1nccc2ccccc12	97% (active)
Clc1cccc(C(Nc2nncs2)Nc2nncs2)c1Cl	16% (inactive)
O=C(OCC=C1CCCC1)c1cc([N+](=O)[O-])cc([N+](=O)[O-])c1	94% (active)
O=C(Nc1ccccc1)C(=O)C(C(=O)c1ccccc1)C(c1ccccc1)c1ccccc1 (stereo not drawn)	16% (inactive)
N#CN1C2CCC1CC(=O)C2	-16% (inactive)
COc1ccccc1C(=O)OCC1CCCN2CCCCC12 (stereo not drawn)	91% (active)
CCNc1nnc(CSc2nc(-c3ccccc3)c(-c3ccccc3)[nH]2)s1	81% (active)
O=C1c2ccccc2-c2n[nH]c3cccc1c23	39% (inactive)

Same assay, conditions: S. cerevisiae mlh1 strain growth inhibition; at 100.0 µM; active compounds read high

SMILES	growth inhibition
CCC/C(Cl)=N\OC(=O)Nc1cccc(C(F)(F)F)c1	17% (inactive)
[O-][n+]1c2ccc(O)cc2nc2ccc(Cl)cc21	78% (active)
Clc1ccccc1C1OC1c1ccccc1Cl (stereo not drawn)	24% (inactive)
c1ccc2c(c1)c1ncccc1c1nccnc21	17% (inactive)
CC(=O)Nc1ccc2c(c1)C(=Nc1ccc(C(=O)O)cc1)c1ccccc1-2	90% (active)
COc1ccc(OC)c2cc3ccccc3cc12	19% (inactive)
COc1cc(C2c3cc4c(cc3OC(NNc3ccccc3)C2C)OCO4)cc(OC)c1OC (stereo not drawn)	30% (inactive)
O=C1c2cc([N+](=O)[O-])ccc2-c2cccc(F)c21	44% (inactive)
CCCCCCCCCCCC(=O)N(C)C	98% (active)
CCCCCCCCCCCC1=C(O)C(=O)C=C(O)C1=O	91% (active)
Cc1ccc(CSC(N)=Nc2ccccc2)cc1C	66% (inactive)
CCCCCCCCCCC1CCC(=O)O1 (stereo not drawn)	99% (active)
O=[N+]([O-])c1cc(CCl)ccc1CCl	98% (active)
Nc1ccc2c(c1)C(=O)c1cccc(N)c1C2=O	85% (active)
CCCCCCCCCCNC(=O)OCC	99% (active)
CC1=C(C)Cc2c(O)ccc(O)c2C1	44% (inactive)
COc1ccc2c(c1)C(=O)c1ccccc1C2	28% (inactive)
CCC(=O)OCCn1c2nc(=O)[nH]c(=O)c-2nc2cc(C)c(C)cc21	86% (active)
O=C(OCCN1CCCCCC1)C(c1ccsc1)C1CCCCC1 (stereo not drawn)	35% (inactive)
Oc1c(Br)cc(Br)cc1C1CCCCC1	96% (active)

SMILES	growth inhibition
CC1(C)[C@@H]2CC[C@]1(C)[C@H](OC(=O)CSC#N)C2	98% (active)
S=C(N/N=C(/c1ccccc1)c1ccccn1)N1CCCCCC1	-1% (inactive)
Cc1ccc2[nH]c3c(C)c4cc[n+](C)cc4c(C)c3c2c1	94% (active)
CNC(=O)OCc1c(COC(=O)NC)c(-c2ccc(-c3ccccc3)cc2)n(C)c1C	-1% (inactive)
COc1ccccc1/C=C1\Sc2scc(-c3cccc([N+](=O)[O-])c3)[n+]2C1=O	90% (active)
O=[N+]([O-])c1ccc2c(c1)C(N1CCN(CCO)CC1)Cc1ccc(F)cc1S2 (stereo not drawn)	35% (inactive)
Cc1ccc(CCC2=CCCc3c2ccc2ccccc32)cc1	4% (inactive)
O=[N+]([O-])c1cccc2nccc(NCCCO)c12	30% (inactive)
Cc1ccc(-n2cc(-c3ccc(Cl)cc3)c(C#N)c2N)cc1	-4% (inactive)
Cc1ccc(S/N=C\c2ccccc2O)cc1	1% (inactive)
O=C(O)C1OC1(c1cccc(Cl)c1)c1ccccc1Cl (stereo not drawn)	90% (active)
NC(=S)N/N=C\c1nccc2ccccc12	99% (active)
Clc1cccc(C(Nc2nncs2)Nc2nncs2)c1Cl	49% (inactive)
O=C(OCC=C1CCCC1)c1cc([N+](=O)[O-])cc([N+](=O)[O-])c1	98% (active)
O=C(Nc1ccccc1)C(=O)C(C(=O)c1ccccc1)C(c1ccccc1)c1ccccc1 (stereo not drawn)	31% (inactive)
N#CN1C2CCC1CC(=O)C2	-21% (inactive)
COc1ccccc1C(=O)OCC1CCCN2CCCCC12 (stereo not drawn)	98% (active)
CCNc1nnc(CSc2nc(-c3ccccc3)c(-c3ccccc3)[nH]2)s1	66% (inactive)
O=C1c2ccccc2-c2n[nH]c3cccc1c23	58% (inactive)
